The source of these data is PubChem BioAssay (NCATS).

The structures appear in SMILES notation. The source made the active and inactive calls.

For one experiment the following is noted: Ebola virus entry assay, ratio channel readout.
For `CC1(C)S[C@@H]2[C@H](NC(=O)Cc3ccccc3)C(=O)N2[C@H]1C(=O)O` (tested in a mixture with another compound), the result was inactive.
Same read-out and setting: then `C[n+]1ccccc1/C=N/O`, with “inactive”.
For the compound `CN(CCOc1ccc(NS(C)(=O)=O)cc1)CCc1ccc(NS(C)(=O)=O)cc1`, the result was inactive.
For the compound `CC(=O)CCCCn1c(=O)c2c(ncn2C)n(C)c1=O`, the result was inactive.
On the same count and under the same terms, then `Cc1cn([C@H]2C=C[C@@H](CO)O2)c(=O)[nH]c1=O`, with “inactive”; and `CCCCCOC(=O)Nc1nc(=O)n([C@@H]2O[C@H](C)[C@@H](O)[C@H]2O)cc1F`, with “inactive”; and `COc1ccc(-c2cc(=S)ss2)cc1`, with “inactive”.
Regarding `CC(C)NCC(O)c1ccc(O)c(O)c1` (stereo unspecified), the outcome was inactive.
Turning to `CC1(C)O[C@@H]2[C@@H](CO[C@@]3(COS(N)(=O)=O)OC(C)(C)O[C@@H]23)O1`, the outcome was inactive.
As to `CN(C)c1nc(N(C)C)nc(N(C)C)n1`, the result was inactive.
The same measure, in the same setting: the same measure for `C[C@H]1O[C@H](O[C@H]2[C@H](O)[C@@H](O)[C@@H](O[C@H]3[C@H](O)[C@@H](O)[C@H](O)O[C@@H]3CO)O[C@@H]2CO)[C@H](O)[C@@H](O)[C@@H]1N[C@H]1C=C(CO)[C@@H](O)[C@H](O)[C@H]1O`: “inactive”; for `N[C@@H](Cc1cc(I)c(Oc2cc(I)c(O)c(I)c2)c(I)c1)C(=O)O`: “inactive”.
For `CC(=O)O[C@]1(C(C)=O)CC[C@H]2[C@@H]3C=C(C)C4=CC(=O)CC[C@]4(C)[C@H]3CC[C@@]21C`, the result was inactive.
Consider `COc1nc(N)nc2c1ncn2[C@@H]1O[C@H](CO)[C@@H](O)[C@@H]1O`, for which the result was inactive.
As for `CCOc1ccc2ccccc2c1C(=O)N[C@@H]1C(=O)N2[C@@H]1SC(C)(C)[C@@H]2C(=O)O`, the outcome was inactive.
Still for that read-out and setting: the same measure for `O=c1n(CCCN2CCN(c3cccc(Cl)c3)CC2)nc2ccccn12`: “inactive”; for `CC(=O)N(O)CCCCCNC(=O)CCC(=O)N(O)CCCCCNC(=O)CCC(=O)N(O)CCCCCN`: “inactive”.
`CN(C)CCc1c[nH]c2ccc(CS(=O)(=O)N3CCCC3)cc12`: the outcome was inactive.
In the case of `Nc1nc(=S)c2[nH]cnc2[nH]1`, the outcome was inactive.
As for `NC(=O)NO`, the result was inactive.
Regarding `O=C1CC[C@@]2(O)[C@H]3Cc4ccc(O)c5c4[C@@]2(CCN3CC2CC2)[C@H]1O5`, the result was inactive.
Turning to `CC(C)(O)c1ccccc1CC[C@@H](SCC1(CC(=O)O)CC1)c1cccc(/C=C/c2ccc3ccc(Cl)cc3n2)c1`, the outcome was inactive.
Turning to `COc1c(C)c2c(c(O)c1C/C=C(\C)CCC(=O)O)C(=O)OC2`, the result was inactive.
On the same count and under the same terms, then `Cc1ccc(C(=O)c2cc(O)c(O)c([N+](=O)[O-])c2)cc1`, with “inactive”.
On to `NS(=O)(=O)Cc1noc2ccccc12`, for which the outcome was inactive.
In the case of `COC(c1ccccc1)(c1ccccc1)[C@H](Oc1nc(C)cc(C)n1)C(=O)O`, the outcome was inactive.
As to `Nc1ncn([C@@H]2O[C@H](CO)[C@@H](O)[C@H]2O)c(=O)n1`, the outcome was inactive.
Turning to `COc1cc2c(cc1OC)[C@@H]1CC(=O)[C@@H](CC(C)C)CN1CC2`, the result was inactive.
For the compound `Cc1cc(C)cc(OCC2CNC(=O)O2)c1` (stereo unspecified), the result was inactive.
In the case of `O=NN(CCCl)C(=O)NCCCl`, the outcome was inactive.
On the same count and under the same terms, then `CCCN(CCC)S(=O)(=O)c1ccc(C(=O)O)cc1`, with “inactive”.
Still for that read-out and setting: the same measure for `O=NN(CCCl)C(=O)NC1CCCCC1`: “inactive”; for `CCN(C)C(=O)Oc1cccc([C@H](C)N(C)C)c1`: “inactive”.
Turning to `OC(Cn1cncn1)(Cn1cncn1)c1ccc(F)cc1F`, the outcome was inactive.
Take `CNS(=O)(=O)CCc1ccc2[nH]cc(C3CCN(C)CC3)c2c1`: the result was inactive.
Same read-out and setting: then `C=C(c1ccc(C(=O)O)cc1)c1cc2c(cc1C)C(C)(C)CCC2(C)C`, with “inactive”.
Still for that read-out and setting: the same measure for `CCCN[C@H]1CCc2nc(N)sc2C1`: “inactive”; for `O=C(OC1C[C@H]2CC[C@@H](C1)[N+]21CCCC1)C(O)(c1ccccc1)c1ccccc1` (stereo partly specified): “inactive”.

The conditions of the next experiment: Ebola virus entry assay, blue channel fluorescence.
As to `CC1(C)S[C@@H]2[C@H](NC(=O)Cc3ccccc3)C(=O)N2[C@H]1C(=O)O` (tested in a mixture with another compound), the result was inactive.
In the case of `C[n+]1ccccc1/C=N/O`, the call was inactive.
Same read-out and setting: then `CN(CCOc1ccc(NS(C)(=O)=O)cc1)CCc1ccc(NS(C)(=O)=O)cc1`, with “inactive”; and `CC(=O)CCCCn1c(=O)c2c(ncn2C)n(C)c1=O`, with “inactive”; and `Cc1cn([C@H]2C=C[C@@H](CO)O2)c(=O)[nH]c1=O`, with “inactive”.
As for `CCCCCOC(=O)Nc1nc(=O)n([C@@H]2O[C@H](C)[C@@H](O)[C@H]2O)cc1F`, the call was inactive.
For the compound `COc1ccc(-c2cc(=S)ss2)cc1`, the outcome was inactive.
In the case of `CC(C)NCC(O)c1ccc(O)c(O)c1` (stereo unspecified), the result was inactive.
With `CC1(C)O[C@@H]2[C@@H](CO[C@@]3(COS(N)(=O)=O)OC(C)(C)O[C@@H]23)O1`, the compound was called inactive.
Same read-out and setting: the same measure for `CN(C)c1nc(N(C)C)nc(N(C)C)n1`: “inactive”; for `C[C@H]1O[C@H](O[C@H]2[C@H](O)[C@@H](O)[C@@H](O[C@H]3[C@H](O)[C@@H](O)[C@H](O)O[C@@H]3CO)O[C@@H]2CO)[C@H](O)[C@@H](O)[C@@H]1N[C@H]1C=C(CO)[C@@H](O)[C@H](O)[C@H]1O`: “inactive”; for `N[C@@H](Cc1cc(I)c(Oc2cc(I)c(O)c(I)c2)c(I)c1)C(=O)O`: “inactive”.
With `CC(=O)O[C@]1(C(C)=O)CC[C@H]2[C@@H]3C=C(C)C4=CC(=O)CC[C@]4(C)[C@H]3CC[C@@]21C`, the compound was classed as inactive.
`COc1nc(N)nc2c1ncn2[C@@H]1O[C@H](CO)[C@@H](O)[C@@H]1O`: the result was inactive.
Still for that read-out and setting: the same measure for `CCOc1ccc2ccccc2c1C(=O)N[C@@H]1C(=O)N2[C@@H]1SC(C)(C)[C@@H]2C(=O)O`: “inactive”; for `O=c1n(CCCN2CCN(c3cccc(Cl)c3)CC2)nc2ccccn12`: “inactive”; for `CC(=O)N(O)CCCCCNC(=O)CCC(=O)N(O)CCCCCNC(=O)CCC(=O)N(O)CCCCCN`: “inactive”.
For the compound `CN(C)CCc1c[nH]c2ccc(CS(=O)(=O)N3CCCC3)cc12`, the result was inactive.
Still for that read-out and setting: the same measure for `Nc1nc(=S)c2[nH]cnc2[nH]1`: “inactive”; for `NC(=O)NO`: “inactive”.
On to `O=C1CC[C@@]2(O)[C@H]3Cc4ccc(O)c5c4[C@@]2(CCN3CC2CC2)[C@H]1O5`, for which the compound was classed as inactive.
With `CC(C)(O)c1ccccc1CC[C@@H](SCC1(CC(=O)O)CC1)c1cccc(/C=C/c2ccc3ccc(Cl)cc3n2)c1`, the compound was called inactive.
Regarding `COc1c(C)c2c(c(O)c1C/C=C(\C)CCC(=O)O)C(=O)OC2`, the result was inactive.
On to `Cc1ccc(C(=O)c2cc(O)c(O)c([N+](=O)[O-])c2)cc1`, for which the outcome was inactive.
Turning to `NS(=O)(=O)Cc1noc2ccccc12`, the compound was called inactive.
Consider `COC(c1ccccc1)(c1ccccc1)[C@H](Oc1nc(C)cc(C)n1)C(=O)O`, for which the outcome was inactive.
Regarding `Nc1ncn([C@@H]2O[C@H](CO)[C@@H](O)[C@H]2O)c(=O)n1`, the result was inactive.
As to `COc1cc2c(cc1OC)[C@@H]1CC(=O)[C@@H](CC(C)C)CN1CC2`, the result was inactive.
The same measure, in the same setting: the same measure for `Cc1cc(C)cc(OCC2CNC(=O)O2)c1` (stereo unspecified): “inactive”; for `O=NN(CCCl)C(=O)NCCCl`: “inactive”; for `CCCN(CCC)S(=O)(=O)c1ccc(C(=O)O)cc1`: “inactive”.
Turning to `O=NN(CCCl)C(=O)NC1CCCCC1`, the call was inactive.
Same read-out and setting: then `CCN(C)C(=O)Oc1cccc([C@H](C)N(C)C)c1`, with “inactive”; and `OC(Cn1cncn1)(Cn1cncn1)c1ccc(F)cc1F`, with “inactive”.
For the compound `CNS(=O)(=O)CCc1ccc2[nH]cc(C3CCN(C)CC3)c2c1`, the compound was called inactive.
Turning to `C=C(c1ccc(C(=O)O)cc1)c1cc2c(cc1C)C(C)(C)CCC2(C)C`, the call was inactive.
On the same count and under the same terms, the same measure for `CCCN[C@H]1CCc2nc(N)sc2C1`: “inactive”.
The same measure, in the same setting: the same measure for `O=C(OC1C[C@H]2CC[C@@H](C1)[N+]21CCCC1)C(O)(c1ccccc1)c1ccccc1` (stereo partly specified): “inactive”.
